From PubChem BioAssay
The list is not random: actives were taken first. Their share in the collection is about 3.4%.
IMPase cell inh: qHTS Assay for Identifying the Cell-Membrane Permeable IMPase Inhibitors | AID 901, 2007 | inhibition (IP1 accumulation), % at 46.1 µM | 120,000 tested, under 10 active | CHO-M1 cells, IP1 accumulation, HTRF TR-FRET ratio | Inositol monophosphatase 1 (Rattus norvegicus), P97697; active means well fitted curve in the direction sought with a large enough effect in the signal ratio, not every such curve was filed as active; inconclusive means small, poorly fitted or top-dose-only effect, or a change in a side signal; inactive means no such curve, though single readings can be large or run the other way; the % refers to the signal ratio;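 further: cells stimulated with carbachol in lithium chloride buffer; plate controls were DMSO basal wells for no effect and reference inhibitor wells for full effect; higher means more IMPase inhibition seen as more IP1 and lower FRET ratio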
Target sequence (P97697 whole entry, looked up): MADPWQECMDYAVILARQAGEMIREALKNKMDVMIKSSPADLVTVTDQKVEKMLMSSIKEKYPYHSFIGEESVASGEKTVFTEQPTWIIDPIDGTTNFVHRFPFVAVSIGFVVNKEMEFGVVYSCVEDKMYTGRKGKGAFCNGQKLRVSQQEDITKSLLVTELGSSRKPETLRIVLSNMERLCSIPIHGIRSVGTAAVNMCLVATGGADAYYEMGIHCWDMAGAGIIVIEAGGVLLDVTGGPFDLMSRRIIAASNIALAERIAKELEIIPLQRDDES
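CHO-M1 cells (CHO stably expressing M1 receptor), compound up to 46 uM final, stimulated with carbachol (50 uM as added) in buffer with 50mM LiCl, pH 7.4, 30 min at 37C. Cytosolic IP1 read by TR-FRET; AC50 from Hill fits.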
PNC inhibitor: High Content Assay for Compounds that inhibit the Assembly of the Perinucleolar Compartment; hit rate 3.1% among 140,000; PC3M PTB-GFP, PNC prevalence imaging, 16 h; active compounds read low; activity change (PNC), negative = inhibition, % at 10 µM;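 active means readout at or below -70, meaning at least 70% loss of cells showing the perinucleolar compartment, a nuclear body marking cancer cells; inconclusive means readout between -30 and a set limit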;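 further: plate controls were DMSO wells for no effect and camptothecin positive control wells for full effect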
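Read-out is percentage of cells bearing a perinucleolar compartment, from automated 20x imaging of fixed, Hoechst-stained PC3M PTB-GFP cells. Cells were seeded 4 h, then exposed 16 h to compound (23 nl of library stock) in duplicate plates.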
NPSR antag: qHTS Assay for Antagonists of the Neuropeptide S Receptor: cAMP Signal Transduction; Q6W5P4; CHO-NPSR cells, cAMP TR-FRET, antagonist mode; Potency, µM (top dose mostly 38.3 µM), without a hit: top-dose activity change, negative = inhibition, hits mostly inhibitors; hit rate 1% among 220,000; further: potency means the concentration at half of the fitted maximal effect; on the % scale 0 is the no-effect control and ±100 the full control effect; nearly all actives have a fitted effect of over 50% in size
Target sequence (Q6W5P4 whole entry, looked up): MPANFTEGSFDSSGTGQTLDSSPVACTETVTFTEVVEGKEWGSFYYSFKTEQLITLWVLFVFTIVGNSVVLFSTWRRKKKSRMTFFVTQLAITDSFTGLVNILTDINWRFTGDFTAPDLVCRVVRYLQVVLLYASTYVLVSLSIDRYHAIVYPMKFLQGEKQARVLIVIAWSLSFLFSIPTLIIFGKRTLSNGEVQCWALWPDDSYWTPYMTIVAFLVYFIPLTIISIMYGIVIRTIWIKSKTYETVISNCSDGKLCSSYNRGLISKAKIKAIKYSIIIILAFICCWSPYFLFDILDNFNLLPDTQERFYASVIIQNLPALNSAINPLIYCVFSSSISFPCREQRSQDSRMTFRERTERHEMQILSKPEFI
HTT aggregate: qHTS Multiplex Assay to Identify Dual Action Probes in a Cell Model of Huntington: Aggregate Formation (GFP); Potency, µM (series often up to 46.1 µM), for inactives: at the top dose activity change, negative = inhibition, actives largely listed as inhibitors; AID 1688, 2009; PC12 HttQ103-GFP aggregates, Acumen cytometry, 40 h; hit rate 1.1% among 220,000; further: potency means the concentration at half of the fitted maximal effect; on the % scale 0 is the no-effect control and ±100 the full control effect; nearly all actives have a fitted effect of over 60% in size
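Aggregates are detected as GFP objects 1–25 µm with signal 6 STDEV over background in lysates of induced PC12 cells. These carry Huntingtin exon 1 with 103 glutamines fused to GFP under an ecdysone promoter; compounds titrated.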
HTT cytoprotect: qHTS Multiplex Assay to Identify Dual Action Probes in a Cell Model of Huntington: Cytoprotection (ATP); PC12 HTT-Q103 induced, cytoprotection, ATP luminescence, 40 h; AID 1471, 2008; Potency, µM (series often up to 56.4 µM), without a hit: cytoprotection (ATP increase), most hits filed as activators; hit rate 0.14% among 230,000; further: potency means the concentration at half of the fitted maximal effect; % of control where 0% means no effect; nearly all actives have a fitted effect of over 45% in size
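PC12 cells with ecdysone-inducible HTT exon 1 Q103-GFP, induced with 100 nM tebufenozide and co-treated with library compounds in a dose series (1536-well, 1500 cells/well). Cytoprotection read as ATP content by ATPlite luminescence.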
IMPase Li inh: qHTS Assay for Identifying the Cell-Membrane Permeable IMPase Inhibitors: Potentiation with Lithium; CHO-M1 cells, IP1 TR-FRET (IP-One), carbachol + lithium; Potency, µM (series often up to 59.4 µM), for the others: at the highest dose activity, negative = IMPase inhibition, usual class: inhibitors; hit rate 0.35% among 210,000; AID 1457, 2008;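 further: IP1 builds up when IMPase is blocked and the TR-FRET signal falls; potency means the concentration at half of the fitted maximal effect; plate controls were basal vehicle for no effect and high inhibitor control for full effect; nearly all actives have a fitted effect of over 50% in size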
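CHO cells stably expressing M1 receptor (2000/well, cultured 16–30 h) treated 30 min at 37C with compound plus low lithium. Cytosolic IP1 by TR-FRET (665/620 ratio and 620 channel) after 10 min lysis; AC50 by Hill fit.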
* marks the source's active call; other numbers are inactive results; ? = inconclusive; . = not tested or not shown; ! = not active in a repeat; [ ] = dose if it differs, or a comment. Unless noted, the call rests on the fitted dose curve; in most records, active means well fitted curve in the direction sought with a large enough effect; inconclusive means small, poorly fitted or top-dose-only effect, or another doubt; inactive means no such curve, though single readings can be large; an effect the other way counts as inactive or inconclusive.

SMILES	IMPase cell inh	PNC inhibitor	NPSR antag	HTT aggregate	HTT cytoprotect	IMPase Li inh
CN(C(=O)Nc1ccccc1)C1CCS(=O)(=O)C1 (stereo not drawn)	-2	87	5%[46.1 µM]	-4%	-4%[10 µM]	4%
Cc1ccc(C(=O)c2c(C)oc3c2C(=O)C(=O)c2ccccc2-3)cc1	14	?	-29%[46.1 µM]	?	-111%	16%[38.3 µM]
C=CCn1c(SCC(=O)c2ccccc2)nnc1-c1cc2ccccc2o1	-3	?	?	9%	-14%	8%[38.3 µM]
COC(=O)NC(c1cccc(C)c1)[C@]1(C(C)=O)CCCC1=O (stereo partly drawn)	.	.	.	.	-10%[10 µM]	.
Cc1ccc(-c2nn(CC(=O)Nc3ccc4c(c3)nc3n4CCOC3)c(=O)c3ccccc23)cc1	-1	25	-17%[46.1 µM]	2%	-12%	10µM*
COC(=O)[C@@H]1C[C@H]1[C@@H](NS(=O)(=O)c1ccc(-c2ccccc2)cc1)c1ccccc1	.	.	.	.	-203%	3%
N#C/C(=N\Nc1ccc(S(=O)(=O)N2CCOCC2)cc1)C(N)=S	.	.	43%	5%[9.22 µM]	5%[10 µM]	.
COC(=O)c1ccc(C(NC(=O)OCc2ccccc2)/C(C)=C/[C@@H](C)C(=O)NCCO)cc1 (stereo partly drawn)	.	.	.	.	11%	5%
CCOc1ccc2nc(SCC(=O)N3CCCCCC3)c(C#N)cc2c1	4	23	?	-1%	-32%	0%[38.3 µM]
Cc1cc(C)n(C(=O)/C(C#N)=N/Nc2cc(Cl)cc(Cl)c2)n1	.	.	-21%	13µM*	-161%	4%
Cn1c(/C(C#N)=C(\O)COc2ccc3ccccc3c2)nc2ccccc21	6	?	?	14%	-22%[10 µM]	7.1µM*
CC(NS(=O)(=O)c1ccc(CCC(=O)NCC2CCCO2)cc1)c1ccccc1 (stereo not drawn)	-2	12	-9%[46.1 µM]	11%	-13%[10 µM]	1%
N#Cc1c(N)nc2c(c1-c1ccccc1)CCC2	.	.	-9%	.	.	7%
CN(C)S(=O)(=O)c1ccc(NC(=O)c2cc(-c3cccs3)nc3ccccc23)cc1	.	0	6%	17%	4%[10 µM]	-1%
CCCOc1ccc(N)cc1N	27	-128*	-19%[46.1 µM]	?	-132%	24%[38.3 µM]
CC1(C)CC(N2CCCC2)=CC(=[N+]2CCCCC2)C1	.	.	17%	8.9µM*	.	11%
O=C(c1ccccc1)c1cccs1	.	.	17%	25%	19%	-2%
CCCCN(CCCC)C(=S)N/N=C/c1c(C)[nH]n(-c2ccccc2)c1=O	4	44	8%[46.1 µM]	11µM*	-112%	13%[38.3 µM]
COc1cc2c(cc1OC)[C@H](c1ccccc1)CN(C)CC2	4	.	.	.	-13%[1.9 µM]	.
Cc1ccccc1-n1nc(C(=O)c2cccs2)cc(-c2nc3ccccc3[nH]2)c1=N	0	-100*	-15%[46.1 µM]	2%	-17%[10 µM]	9%
Cc1ccc(NC(=O)CN(C)C(=O)Cn2cc(C(F)(F)F)ccc2=O)cc1	-3	-80*	9%[46.1 µM]	-19%	9%[10 µM]	.
Cc1ccc(Cl)cc1NC(=O)COC(=O)c1ccc(COc2ccc3c(C)cc(=O)oc3c2)cc1	.	-113*	-50%	-8%	.	-6%
C[C@@]12CC[C@@H]3c4ccc(O)cc4CC[C@H]3[C@H]1C[C@@H](O)[C@H]2O	2[20.6 µM]	.	.	.	-34%[17.1 µM]	-5%
COc1ccc(C2CC(c3ccccc3)n3nnnc3N2)cc1 (stereo not drawn)	-1	-111*	-10%[46.1 µM]	17%[9.22 µM]	5%	1%[38.3 µM]
COc1ccccc1-c1csc(NC(=O)c2ccc(N3C(=O)CCC3=O)cc2)n1	.	.	3%	6%	-53%	3%
SMILES	IMPase cell inh	PNC inhibitor	NPSR antag	HTT aggregate	HTT cytoprotect	IMPase Li inh
COc1ccc2nc(SCC(C)=O)c(C#N)cc2c1	.	?	-8%	1%	-15%[10 µM]	14%
O=C(COc1ccccc1)N(Cc1ccco1)C1CCS(=O)(=O)C1 (stereo not drawn)	11	-4	13%[46.1 µM]	7%	-2%[0.074 µM]	-26%[38.3 µM]
OCC1O[C@H](O[C@H]2C(O)C(O)C(O)O[C@@H]2CO)C(O)C(O)C1O (stereo partly drawn)	.	.	.	-7%	-12%	-11%
O=C(N/N=C/c1cc(Br)ccc1O)c1cccc(N2CCCC2=O)c1	.	-15	-30%	2.2µM*	.	-10%
O=C1CCCc2nc(N3CCN(c4ccccc4)CC3)ncc21	-8	7	-31%[46.1 µM]	10%[9.22 µM]	7%	11µM*
COc1ccc(CCNC(=O)CSc2nc(N)c(C#N)c(-c3cccs3)c2C#N)cc1OC	1	-13	-20%[46.1 µM]	-7%	-10%[0.074 µM]	28µM*
Cn1cc(Cl)c(C(=O)N/N=C/c2ccc(OS(=O)(=O)c3ccccc3)cc2)n1	5	-100*	-21%[46.1 µM]	20%	21%[10 µM]	17%
Cc1ccc(S(=O)(=O)N(C)C)cc1NC(=O)CSc1nc2ccccc2[nH]1	.	2	4%	-17%	22%[10 µM]	-3%
COc1cccc(/C=N/Nc2ncnc(Cl)c2N)c1O	.	?	-18%	?	-86%[10 µM]	7%
Cc1ccc(SCC(=O)N2c3ccccc3Sc3ccccc32)cc1	14	13	?	16µM*	-36%	24%[38.3 µM]
O=C(/C=C/Nc1ccc(Cc2ccc(N/C=C/C(=O)C(F)(F)F)cc2)cc1)C(F)(F)F	5	-85*	4%[46.1 µM]	-3%	-15%[10 µM]	0%
COc1ccccc1NC(=O)c1ccccc1NS(=O)(=O)c1cccs1	.	.	-11%	-29%	19%[10 µM]	0%
Cn1c(SCC(=O)Nc2nccs2)nnc1-c1ccncc1	-8	-6	-6%[46.1 µM]	-13%	10%	15%[38.3 µM]
CC(C)Cn1c(Br)nc2c1c(=O)n(CCC#N)c(=O)n2C	1	-123*	-18%[7.67 µM]	0%	2%[0.074 µM]	10%[38.3 µM]
Cc1[nH]nc2c1/C(=N/O)CC(c1ccccc1)C2 (stereo not drawn)	6	37	-29%[46.1 µM]	13µM*	-32%	-8%[38.3 µM]
COc1cc(C(=O)N2CCN(c3cc(Cl)ccc3Cl)CC2)cc(OC)c1OC	5	-88*	-5%	1%	-63%	20%
CCC1(CC)Cc2ccccc2C(Nc2c(C)n(C)n(-c3ccccc3)c2=O)=N1	10	4	-2%[46.1 µM]	8%	20%	43%[38.3 µM]
COC(=O)c1cc(C)sc1NC(=O)CCCC(=O)O	3	-119*	-7%[46.1 µM]	-3%	-11%	18%[38.3 µM]
CCOC(=O)c1ccc(Nc2c(CC)c(C)nc3ncnn23)cc1	7	-30	-9%[46.1 µM]	3%	23%[10 µM]	-3%
CO[C@H](C(=O)[C@@H](O)[C@@H](C)O)C1Cc2cc3cc(O[C@H]4C[C@@H](O[C@H]5C[C@@H](O)[C@H](O)[C@@H](C)O5)[C@@H](O)[C@@H](C)O4)c(C)c(O)c3c(O)c2C(=O)[C@H]1O[C@H]1C[C@@H](O[C@H]2C[C@@H](O[C@H]3C[C@](C)(O)[C@H](O)[C@@H](C)O3)[C@H](O)[C@@H](C)O2)[C@H](O)[C@@H](C)O1 (stereo partly drawn)	.	.	.	0.22µM*	-63%	.
COc1cc(C(=O)Oc2c(CN3CCOCC3)cc(Cl)c3cccnc23)cc(OC)c1OC	2	-20	-26%[46.1 µM]	?	-67%	14%[38.3 µM]
